Screening data deposited in PubChem by Sanford-Burnham Center for Chemical Genomics.
CF NFkB inh: inhibitors of cystic fibrosis induced NF-kB; KKLEB NF-kB-GFP reporter, PAF-induced, GFP fluorescence overnight; inhibition, % at 5 µM; hit rate 0.86% among 360,000; AID 588850;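 active = at least 50% inhibition at 5 µM, scaled per plate between neutral and stimulator controls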;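 note: PAF is a Pseudomonas aeruginosa culture filtrate used as stimulus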
Peg3 prom inh: Peg3 promoter activity inhibition | HeLa PEG-Prom luciferase reporter, luminescence, overnight | inhibition, % at 20 µM | hit rate 1.7% among 360,000 | AID 588405;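 active = inhibition of at least 50% at 20 µM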
HIF-2a inh: HIF-2a inhibition; AID 624352; hit rate 0.72% among 360,000; inhibition, % at 18.8 µM; 786-0 RCC cells HIF-2a reporter, luciferase luminescence, overnight;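 active = inhibition of the luminescence signal of 40% or more relative to plate controls, in a single-dose primary screen at 18.75 µM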
TWEAK Fn14 block: TWEAK-Fn14 signaling inhibition. hit rate 2% among 360,000. inhibition, % at 10 µM. TWEAK-stimulated Fn14 reporter cells, luciferase luminescence, 8 h. AID 1159606; in the data active = inhibition above about 50%
TROY NFkB inh: blocks TROY-dependent signaling in reporter cells; Q293 LMP1-TROYcd NF-kB luciferase reporter, 4 h; inhibition, % at 10 µM; hit rate 0.98% among 360,000;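 active = compounds whose plate-normalised and pattern-corrected inhibition of the luciferase reporter signal at the single screening dose is 50% or more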
KKLEB cytotox: reduces viability of KKLEB cystic fibrosis airway cells | KKLEB CF airway cells viability, ATPlite luminescence, overnight; hits give low values; cells stimulated with P. aeruginosa culture filtrate | activity change (cytotoxicity), % at 5 µM | hit rate 0.36% among 360,000;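 active = corrected activity change at or below -50% at 5 µM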
Each line names hits and unclear results; the compound was inactive in the other large screens. Only some compounds are listed: those with a hit (about 4% of all), similar ones and a draw of the others.

Cn1c(=O)cc(SCC(=O)N2CCN(C3CCCCC3)CC2)c2ccccc21	none
CCNC(=S)N/N=C(\C)c1ccc2c(c1)OCCO2	none
O=C1C2CC=CCC2C(=O)N1Cc1ccccc1 (configuration not stated)	none
CCOc1ccccc1Nc1nc(-c2sc(NC(=O)c3ccco3)nc2C)cs1	Peg3 prom inh 60.3
NS(=O)(=O)c1ccc(CCNC(=O)/C=C/c2ccc(S(=O)(=O)N3CCOCC3)cc2)cc1	TWEAK Fn14 block 84
CCOC(=O)c1sc(N(Cc2ccccc2)C(=O)COC(=O)c2ccccc2O)nc1C	none
O=C(NC(=S)Nc1ccc2ncccc2c1)c1ccccc1	TROY NFkB inh 64
COc1cc(CNCCCN2CCOCC2)ccc1OCC(=O)Nc1cccc(C(F)(F)F)c1	none
CC(=O)c1cccc(NC(=O)c2cc(-c3ccco3)nc3ccccc23)c1	TWEAK Fn14 block 65.5
O=C(COC(=O)c1cccs1)c1ccc2ccccc2c1	none
Cc1cccc(NC(=O)c2cc3c(=O)n4ccccc4nc3n(CC(C)C)c2=N)c1	Peg3 prom inh 54
Cc1ccc(Cc2c(C3CCCCC3)nc3c(C)cc(Br)cn23)cc1	TWEAK Fn14 block 57.3 (no result: CF NFkB inh, Peg3 prom inh, KKLEB cytotox)
O=C1C[C@@H]2CCN3C(=O)CCC[C@@H]([C@H]23)[C@H]1Cc1ccccc1	none
COc1ccccc1-n1cc([C@@H]2C[C@H]3CN(c4ccccc4)C(=O)[C@]34CCCN24)cn1	CF NFkB inh 86, Peg3 prom inh 98, TWEAK Fn14 block 80, KKLEB cytotox -56
C[C@]12C=C[C@H](O)CC1=CCC1C2CC[C@@]2(C)C1CCC21OCCO1 (some centres not stated)	none
O=C(Nc1ccc(N2CCN(C(=O)c3ccccc3)CC2)cc1)c1cc2ccccc2o1	Peg3 prom inh 72, TWEAK Fn14 block 91, TROY NFkB inh 70
COc1ccc(/C=C2\SC(=S)N(CCC(=O)NC3=NCCS3)C2=O)cc1OC	HIF-2a inh 54
NS(=O)(=O)c1cccc(NC(=O)c2ccccc2NS(=O)(=O)c2ccc(F)cc2)c1	none
C=CCN1C(=O)C(Cc2ccccc2Cl)SC1=Nc1ccc(C(=O)O)cc1 (configuration not stated)	none
CCC(=O)Nc1ccc(NC(=O)c2oc3ccccc3c2C)cc1	HIF-2a inh 62.0
CCOc1ccc(Br)cc1C(=O)Nc1ccc(C(=O)NCC(C)C)cc1	Peg3 prom inh 95.1
CC(NC(=O)Cc1cccs1)C(c1cccs1)N1CCOCC1 (configuration not stated)	none
COCCCNc1ccn2nc(-c3ccccc3)cc2n1	TWEAK Fn14 block 72
O=C(O)c1ccc2nc(-c3ccco3)c(-c3ccco3)nc2c1	none
CC1C=CC=CC=CC=CC=CC=CC=CC(OC2OC(C)C(O)C(N)C2O)CC2OC(O)(CC(O)CC(O)C(O)CCC(O)CC(O)CC(=O)OC(C)C(C)C1O)CC(O)C2C(=O)O (configuration not stated)	CF NFkB inh 55
CCOC(=O)C(Oc1ccc(=O)[nH]n1)C(C)=O (configuration not stated)	none
N=c1oc2ccccc2cc1C(=O)Nc1cccc(F)c1	none
Cc1cccc(N=C2NN=C(c3c(C)[nH]c4ccccc34)CS2)c1	none
CCn1c(SCC(=O)Nc2nc3ccc(C)cc3s2)nc2c(c1=O)SC(C)C2 (configuration not stated)	TWEAK Fn14 block 92.9
COc1ccc2sc3c(=O)[nH]c4ccccc4c3c2c1	CF NFkB inh 63
CCOC(=O)N1CCC(N2CCCC(C(=O)c3cc(F)ccc3OC)C2)CC1 (configuration not stated)	none
Cc1ccc(C(=O)N/N=C\c2ccc(-c3ccc(Cl)cc3)o2)cn1	none
COc1ccccc1N1CCN(C(=O)c2ccc3nc(-c4ccco4)c(-c4ccco4)nc3c2)CC1	Peg3 prom inh 52
O=C(NC(=S)Nc1nc2ccc(F)cc2s1)c1ccco1	KKLEB cytotox -71
CCC(C)(C)n1nnnc1C(c1ccc(O)c(OC)c1)N1CCc2ccccc2C1 (configuration not stated)	none
Cc1ccc(/C=C2/Sc3ccc(C(=O)NCCN4CCOCC4)cc3NC2=O)cc1	none
CC1(C)Cc2[nH]c(=O)c(C#N)cc2CS1	none
COc1ccc(C(=O)OCC(=O)N(Cc2ccccc2)Cc2ccccc2)c(O)c1	none
COc1cc(C(=O)Nn2c(C)nc3ccccc3c2=O)cc(OC)c1OC	none
Cn1c(N)c(C(=O)CSc2nc3ccccc3c(=O)n2Cc2ccccc2)c(=O)n(C)c1=O	CF NFkB inh 88, KKLEB cytotox -72
Cn1cnnc1SCC(=O)NCCC1=CCCCC1	none
COc1ccc(OC)c(NC(=O)COc2coc(CN3CCc4ccccc43)cc2=O)c1	none
O=C(O)c1ccc(-c2noc(-c3ccccc3F)n2)cc1	TWEAK Fn14 block 52
Cc1cc(Br)ccc1SCC(=O)Nc1cccnc1	none
CC12C=CC(=O)C=C1CCC1C2CCC2(C)C(C(=O)CO)CCC12 (configuration not stated)	none
Cc1cc(C)c(/C=N/NC(=O)c2nnn(-c3nonc3N)c2CN2CCC(C)CC2)c(C)c1	none
COc1ccc([C@@H]2[C@@H]3C(=O)N(C(C)(C)C)C(=O)[C@@H]3[C@]3(Cc4ccccc4)C(=O)N(c4ccc(Br)cc4)C(=O)N23)cc1	CF NFkB inh 71.1, KKLEB cytotox -83.4
C[C@@H]1CCCCO[C@H](CN(C)Cc2ccc(C(F)(F)F)cc2)[C@H](C)CN([C@@H](C)CO)C(=O)c2cc(NC(=O)Cc3ccccc3)ccc2O1	Peg3 prom inh 50
CCC(C)CN1C(=O)CSCC1(C)C(=O)Nc1c(C)cccc1C (configuration not stated)	none (no result: CF NFkB inh, Peg3 prom inh, TWEAK Fn14 block, TROY NFkB inh, KKLEB cytotox)
Cc1ccc(NC(=O)c2ncn(CCCN3CCN(Cc4cccc5ccccc45)CC3)n2)cc1C	Peg3 prom inh 96.7
O=[N+]([O-])c1cc(Cl)c2cccnc2c1O	none
CC(=O)Nc1ccc(C(=O)OCC(=O)Nc2ccc(S(=O)(=O)N3CCOCC3)cc2)cc1	none
CCc1ccc(C2=NNC(=Nc3cccc(S(=O)(=O)N(C)C)c3)SC2)cc1	TWEAK Fn14 block 72
Cc1c(/C=N/NC(=O)CNc2ccccc2)c2ccccn2c1C(=O)c1ccncc1	TWEAK Fn14 block 62
Cc1cc2oc(C(=O)Nc3cccnc3)c(C)c2cc1C	none
COc1ccccc1CNC(=O)Nc1nc(C(N)Cc2ccc(Cl)cc2)cs1 (configuration not stated)	Peg3 prom inh 94
CCc1nnc(N/N=C/c2cc(Br)c(O)cc2O)n1N	none
CC1=C(C(=O)Nc2ccc(C)cc2C)C(c2cccc([N+](=O)[O-])c2)n2nc(C(=O)OC(C)C)nc2N1 (configuration not stated)	Peg3 prom inh 81
O=C(CSc1nnc(C2CC2)n1Cc1ccccc1)c1ccc(S(=O)(=O)N2CCOCC2)cc1	none
